The subject of assay [1] is Plasmodium falciparum Sir2 (PF13_0152, Sir2A). Briefly: pfSir2 binders on small-molecule microarrays, primary screen, biochemical, small-molecule microarray, 635 nm fluorescence (AID 1098).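 Also: score merges spot fluorescence intensity with its signal-to-noise ratio.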 Conditions: small-molecule microarray binding, fluorescence 635 nm; higher = more signal.
Assay [2] is described as follows: small-molecule microarray binders of probe aDKK1, primary screen, biochemical, biotinylated probe, 635/667 nm fluorescence (AID 1099).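 Also: score merges 667nm spot fluorescence with signal to noise across triplicate slides; reference of the scale not given here.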 Conditions: higher = more signal.
Assay [3] can be described thus: small-molecule microarray binders of probe aCHRDL2, primary screen, biochemical, biotinylated probe, 635/667 nm fluorescence (AID 1100). The note with it: higher = more signal.
Assay [4] can be described thus: splicing luciferase reporter signal modulators, primary screen, spliceosome inhibition project, cell-based, HEK293, splice +/- reporter (AID 1101).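 Also: HEK293 cells carrying a splicing-competent luciferase reporter gene; test concentration not given here.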 Conditions: luminescence, 24 h, higher = more signal, called active from +8 up or from −8 down.
Assay [5] deals with Fibroblast growth factor 10 (Homo sapiens) (UniProt O15520). The assay is described as follows: FGF10 binders on small-molecule microarrays, primary screen, biochemical, small-molecule microarray, 635 nm fluorescence (AID 1102). The note with it: FGF10 binding, fluorescence 635 nm, higher = more signal.
Fibroblast growth factor 10 (Homo sapiens), sequence (O15520 whole entry, looked up): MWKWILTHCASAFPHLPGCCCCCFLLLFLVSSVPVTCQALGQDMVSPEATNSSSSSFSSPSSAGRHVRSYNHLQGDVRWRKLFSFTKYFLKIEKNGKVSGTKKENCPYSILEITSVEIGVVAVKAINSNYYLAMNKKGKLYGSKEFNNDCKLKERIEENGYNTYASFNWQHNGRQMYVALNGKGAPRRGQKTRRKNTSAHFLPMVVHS
Assay [6] concerns glycogen synthase kinase-3 (GSK3A per assay name; protocol says GSK3B). Briefly: GSK3 binders on small-molecule microarrays, primary screen, biochemical, small-molecule microarray, 635 nm fluorescence, GSK3A (AID 1103). Also: the record names both GSK3A and GSK3B. Conditions: small-molecule microarray binding, fluorescence 635 nm; higher = more signal.
The target in assay [7] is Epidermal growth factor receptor (Homo sapiens) (UniProt P00533). The assay is described as follows: EGFR binders on small-molecule microarrays, primary screen, biochemical, small-molecule microarray, 635 nm fluorescence (AID 1104).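 Also: score merges 667 nm emission intensity with spot signal to noise over triplicate slides.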 The note with it: EGFR binding, higher = more signal.
Epidermal growth factor receptor (Homo sapiens), sequence (P00533 whole entry, looked up): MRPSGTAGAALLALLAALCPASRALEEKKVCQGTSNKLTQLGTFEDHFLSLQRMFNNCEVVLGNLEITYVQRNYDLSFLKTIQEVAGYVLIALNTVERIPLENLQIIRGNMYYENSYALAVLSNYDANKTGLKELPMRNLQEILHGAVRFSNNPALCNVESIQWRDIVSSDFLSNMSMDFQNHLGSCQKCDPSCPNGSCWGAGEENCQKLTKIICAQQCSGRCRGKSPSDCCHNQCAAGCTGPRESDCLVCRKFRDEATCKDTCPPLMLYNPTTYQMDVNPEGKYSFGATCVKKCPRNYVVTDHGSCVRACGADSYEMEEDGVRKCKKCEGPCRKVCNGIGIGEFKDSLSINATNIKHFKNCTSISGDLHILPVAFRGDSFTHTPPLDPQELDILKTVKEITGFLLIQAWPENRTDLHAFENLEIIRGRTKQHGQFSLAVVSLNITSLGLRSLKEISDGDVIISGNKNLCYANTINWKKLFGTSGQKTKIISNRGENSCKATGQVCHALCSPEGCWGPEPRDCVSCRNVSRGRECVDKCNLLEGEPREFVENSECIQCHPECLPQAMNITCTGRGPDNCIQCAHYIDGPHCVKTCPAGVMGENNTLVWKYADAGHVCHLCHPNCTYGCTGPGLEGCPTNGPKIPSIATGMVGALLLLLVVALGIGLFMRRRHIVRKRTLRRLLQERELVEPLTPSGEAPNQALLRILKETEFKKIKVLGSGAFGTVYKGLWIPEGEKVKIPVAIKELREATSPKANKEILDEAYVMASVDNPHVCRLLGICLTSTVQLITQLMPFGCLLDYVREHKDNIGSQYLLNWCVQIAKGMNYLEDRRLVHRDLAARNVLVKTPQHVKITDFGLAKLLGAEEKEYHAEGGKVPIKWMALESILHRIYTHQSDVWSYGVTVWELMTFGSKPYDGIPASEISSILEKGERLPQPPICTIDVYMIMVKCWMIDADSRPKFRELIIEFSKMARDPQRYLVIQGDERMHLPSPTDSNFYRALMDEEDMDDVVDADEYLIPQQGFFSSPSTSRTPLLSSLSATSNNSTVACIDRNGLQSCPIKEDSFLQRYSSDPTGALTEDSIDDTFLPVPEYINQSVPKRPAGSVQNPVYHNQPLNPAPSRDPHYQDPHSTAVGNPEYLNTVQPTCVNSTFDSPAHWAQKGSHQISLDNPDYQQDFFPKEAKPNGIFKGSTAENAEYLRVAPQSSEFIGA
The target in assay [8] is Follistatin-related protein 3 (Homo sapiens) (UniProt O95633). Briefly: FSTL3 binders on small-molecule microarrays, primary screen, biochemical, small-molecule microarray, 635 nm fluorescence (AID 1105).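 Also: score merges emission near 667 nm and signal to noise per printed spot across three slides.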 Conditions: FSTL3 binding, higher = more signal.
Follistatin-related protein 3 (Homo sapiens), sequence (O95633 whole entry, looked up): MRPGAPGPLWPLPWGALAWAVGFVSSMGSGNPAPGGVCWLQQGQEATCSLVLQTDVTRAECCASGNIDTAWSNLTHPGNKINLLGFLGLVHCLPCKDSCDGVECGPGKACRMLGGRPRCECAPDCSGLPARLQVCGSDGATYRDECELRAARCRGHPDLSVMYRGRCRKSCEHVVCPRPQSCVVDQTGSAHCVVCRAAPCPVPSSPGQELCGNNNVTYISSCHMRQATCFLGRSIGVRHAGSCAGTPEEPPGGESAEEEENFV
In assay [9] the target is Dickkopf-related protein 1 (Homo sapiens) (UniProt O94907). The assay is described as follows: DKK1 binders on small-molecule microarrays, primary screen, biochemical, small-molecule microarray, 635 nm fluorescence scan (AID 1106).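 Also: score merges emission near 667 nm with signal to noise over three replicate slides.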 Conditions: DKK1 binding, higher = more signal.
Dickkopf-related protein 1 (Homo sapiens), sequence (O94907 whole entry, looked up): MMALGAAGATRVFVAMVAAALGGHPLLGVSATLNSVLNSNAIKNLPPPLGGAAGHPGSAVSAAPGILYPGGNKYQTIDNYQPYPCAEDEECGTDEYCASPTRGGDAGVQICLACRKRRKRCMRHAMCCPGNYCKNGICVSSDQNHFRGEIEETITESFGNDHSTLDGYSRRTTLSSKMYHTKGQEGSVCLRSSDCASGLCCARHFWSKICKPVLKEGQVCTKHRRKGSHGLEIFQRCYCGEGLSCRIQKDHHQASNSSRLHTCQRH
The test system of assay [10] is Inhibin beta A chain (activin A). Briefly: INHBA (activin A) binders on microarrays, primary screen, biochemical, small-molecule microarray, 635 nm fluorescence scan (AID 1107).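 Also: mouse activin A protein probed at 4.33 µg/mL on printed slides; score merges bound-protein fluorescence near 667 nm with spot signal-to-noise.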 The note with it: small-molecule microarray binding, higher = more signal.

Active and inactive are the calls of the source.

Take `COC(=O)C(CC#Cc1ccc2c(c1)[C@]1(C(=O)N2)[C@H](c2ccc(O)cc2)N2[C@H](c3ccccc3)[C@H](c3ccccc3)OC(=O)[C@H]2[C@@H]1C(=O)N1CCCCCCC1)C(=O)OC`: the composite z-score in assay [1] was 1.48; in [2] it was 2.23; in assay [3], 1.22; in assay [5], 0.869; in [6] it was 1.32; in assay [7], 0.765. Further, the values for the composite z-score in assay [8], in assay [9] and in assay [10] were 1.54, 1.22 and 1.77, respectively. Further, the z-score in assay [4] was -0.83 (inactive).
Turning to `CCOC(=O)C1=CC[C@@H](c2ccccc2)N(S(=O)(=O)c2ccc(C)cc2)[C@H]1c1cccc(OC)c1`, the composite z-score was 0.389 in assay [1]; 0.708 in [2]; 0.244 in assay [3]; 0.425 in assay [5]; 0.897 in assay [6]; 0.197 in assay [7]. In addition, the composite z-score stood at 0.549 in assay [8], 0.135 in assay [9] and 0.949 in assay [10]. The z-score in assay [4] is -0.937 (inactive).
For the compound `COc1cc2c(cc1O)C(c1ccc(CN3CCCC3)cc1)N(C)CC2` (stereo not given), the composite z-score is 0.232 in assay [1]; -0.0829 in assay [2]; -0.275 in [3]; 0.167 in [5]; -1.27 in [6]; -0.419 in [7]. Besides, the composite z-score in assay [8] is -0.567; in assay [9], -0.622; in assay [10], -0.172. For the same compound, in assay [4], the z-score was -0.00442 (inactive).
Turning to `CCCCC(=O)N(CCN1CCOCC1)[C@@H]1CC(C(=O)NCCO)=C[C@H](Oc2c(I)cc(CO)cc2OC)[C@H]1O`, the composite z-score in assay [1] is 0.787; in assay [2], -0.309; in [3], -0.764; in assay [5], 0.318; in assay [6], 0.725; in assay [7], 0.349. The results for the composite z-score in assay [8], in assay [9] and in assay [10] were 0.412, 0.817 and 0.0845, respectively. Also, the z-score in assay [4] is 0.751 (inactive).
For `COc1ccc([Si](C)(C)[C@H]2[C@H](CCO)O[C@@]3(C(=O)N(Cc4ccccc4)c4ccc(N5C(=O)c6ccccc6Oc6ccccc65)cc43)[C@@H]2C)cc1`, the composite z-score in assay [1] was 0.365; in assay [2] it was -0.167; in [3] it was -0.123; in assay [5], 0.0351; in assay [6], -0.512; in [7], -0.124. For the same compound, the figures for the composite z-score in assay [8], in assay [9] and in [10] were -0.734, 0.0449 and 0.201, respectively. Also, in assay [4], the z-score is -0.916 (inactive).
For the compound `COc1cc(NN2C(C(O)c3cc(OC)c(OC)c(OC)c3)C=CC3C(=O)N(c4ccccc4)C(=O)C32)cc(OC)c1OC` (stereo not given), the composite z-score was found to be 0.815 in assay [1]; 0.981 in [2]; 0.561 in [3]; 1.26 in assay [5]; 1.3 in assay [6]; 0.165 in [7]. The composite z-score was 1.1 in assay [8], 0.101 in assay [9] and 0.759 in assay [10]. Besides, in assay [4], the z-score is 0.269 (inactive).
On to `COc1ccc([Si](C)(C)[C@@H]2[C@@H](CC(=O)N3Cc4ccccc4C[C@H]3CO)O[C@]3(C(=O)N(Cc4ccc(N5CCC5=O)cc4)c4ccccc43)[C@H]2C)cc1`, for which the composite z-score is 1.16 in assay [1]; -0.259 in assay [2]; -0.1 in assay [3]; 0.46 in assay [5]; 0.852 in assay [6]; 0.744 in assay [7]. Moreover, the composite z-score in assay [8] turned out to be 1.06; in assay [9] it was 0.644; in assay [10] it was 0.331. The z-score in assay [4] is -1.12 (inactive).
In the case of `COCCOC(=O)N1C(=O)[C@@]2(c3cc(C#CCCO)ccc31)[C@H](C(N)=O)[C@H]1C(=O)O[C@H](c3ccccc3)[C@H](c3ccccc3)N1[C@@H]2c1ccc(OCCO)cc1`, the composite z-score in [1] was 1.44; in [2], 0.209; in assay [3], 0.415; in assay [5], 1.25; in assay [6] it was 1.23; in assay [7], 0.808. The composite z-score in [8] came to 1.14; in [9] it was 0.616; in assay [10] it was 0.914. The z-score in assay [4] is 0.475 (inactive).
For the compound `[N-]=[N+]=NCc1ccccc1[C@H]1OC(c2ccc(OCCCO)cc2)=N[C@@]1(CCS(=O)(=O)c1ccccc1)C(=O)NCc1ccccc1`, the composite z-score in assay [1] was 1.26; in [2] it was 1.65; in assay [3], 0.743; in assay [5], 1.06; in [6], 1.29; in assay [7], 0.333. Moreover, the composite z-score in assay [8] was 0.819; in assay [9], -0.0778; in [10], 0.447. The z-score in assay [4] was 0.118 (inactive).
As to `COc1ccc([Si](C)(C)[C@H]2[C@H](CC(=O)N3CCC[C@H]3CO)O[C@@]3(C(=O)N(Cc4ccc(N5CCC5=O)cc4)c4ccccc43)[C@@H]2C)cc1`, the composite z-score in assay [1] was 1.49; in assay [2] it was -0.248; in [3], -0.567; in assay [5], 1.34; in assay [6], 1.29; in [7], 0.838. Besides, the composite z-score in assay [8] was 1.41; in assay [9] it was 0.774; in assay [10], -0.525. Further, the z-score in assay [4] was -0.805 (inactive).
For `COC(=O)[C@@]1(Cc2ccc(OC)cc2)[C@H]2c3cc(C(=O)N4CCCC4)n(Cc4ccc(S(C)(=O)=O)cc4)c3C[C@H]2CN1C(=O)c1ccccc1`, the composite z-score came out at 0.645 in assay [1]; 0.807 in assay [2]; 1.29 in [3]; 0.508 in assay [5]; 0.401 in assay [6]; 0.348 in assay [7]. Also, the composite z-score in [8] was -0.0139; in assay [9], -0.802; in [10] it was 0.881. Further, the z-score in [4] was 0.699 (inactive).
For the compound `CCOC(=O)C[C@H]1[C@H](OC(=O)c2ccc(-c3ccccc3)cc2)[C@@H](NC(=O)CC(C)C)c2cc(OCCCO)ccc2N1C(=O)c1ccccc1`, the composite z-score is 0.166 in assay [1]; 0.148 in assay [2]; -0.0525 in assay [3]; 0.418 in assay [5]; -0.106 in assay [6]; -0.101 in assay [7]. Further, the composite z-score in assay [8] turned out to be 0.648; in [9], 0.455; in assay [10] it was 0.214. In addition, the z-score in assay [4] was -0.493 (inactive).
For `COc1ccc(C(O)C2C=CC3C(=O)N(c4ccccc4)C(=O)C3N2Nc2ccccc2F)cc1` (stereo not given), the composite z-score in assay [1] was 1.47; in [2] it was 0.447; in [3], 1; in assay [5], 0.111; in assay [6], 0.102; in assay [7] it was -0.296. Further, the composite z-score in assay [8] was 0.0817; in [9] it was -0.81; in assay [10], 0.685. Moreover, the z-score in assay [4] was 0.747 (inactive).
On to `COCCOC(=O)N1C(=O)[C@@]2(c3ccccc31)[C@H](c1ccc(OCCO)cc1)N1[C@H](c3ccccc3)[C@H](c3ccccc3)OC(=O)[C@H]1[C@@H]2C(=O)N1CCCCCCC1`, for which the composite z-score is 2.35 in assay [1]; 3.24 in [2]; 1.9 in assay [3]; 1.76 in assay [5]; 1.46 in assay [6]; 2.03 in [7]. Moreover, the composite z-score in assay [8] was determined as 1.76; in assay [9], 2.62; in assay [10] it was 1.89. Moreover, the z-score in assay [4] is -1.59 (inactive).

These data come from PubChem BioAssay.
